Source: PubChem BioAssay
Calls of active or inactive are those of the source.

What was measured:
Albumin (Bos taurus) = Albumin (Bos taurus) (UniProt P02769); test: compounds binding labelled BSA control protein – biochemical, small-molecule microarray, Alexa647 label, 635/667 nm fluorescence, artefact control for SMM control protein annotation, profiling panel (AID 1118); details: BSA-A647 binding, fluorescence 635 nm, higher = more signal;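 also: score merges 667 nm emission intensity and signal-to-noise per printed compound spot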
Albumin (Bos taurus), sequence (P02769 whole entry, looked up): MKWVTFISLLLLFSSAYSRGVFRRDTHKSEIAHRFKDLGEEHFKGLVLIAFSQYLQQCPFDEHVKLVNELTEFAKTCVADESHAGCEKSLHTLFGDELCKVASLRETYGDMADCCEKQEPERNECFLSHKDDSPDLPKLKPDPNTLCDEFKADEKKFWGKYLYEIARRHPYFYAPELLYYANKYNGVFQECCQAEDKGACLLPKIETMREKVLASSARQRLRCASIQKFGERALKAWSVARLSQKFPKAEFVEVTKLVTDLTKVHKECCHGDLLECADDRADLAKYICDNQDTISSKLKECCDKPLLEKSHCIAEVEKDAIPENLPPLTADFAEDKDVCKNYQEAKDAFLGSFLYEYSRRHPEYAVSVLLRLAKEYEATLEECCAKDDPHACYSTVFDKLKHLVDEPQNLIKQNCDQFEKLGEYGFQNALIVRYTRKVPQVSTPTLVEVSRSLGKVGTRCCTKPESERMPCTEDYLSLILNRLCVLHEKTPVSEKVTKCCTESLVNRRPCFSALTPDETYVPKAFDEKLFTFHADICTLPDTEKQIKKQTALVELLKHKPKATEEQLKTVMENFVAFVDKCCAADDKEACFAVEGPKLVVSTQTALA

[1] = probe aXIP binding to arrayed compounds – biochemical, NeuroSMM set, 635/667 nm fluorescence, primary screen (AID 1119); details: small-molecule microarray, higher = more signal, called active from +8 up or from −8 down;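 also: probe is the protein aXip251-270 applied at 1 µg/mL to compound-printed slides; binding of probe to printed compounds measured as 667 nm fluorescence plus signal to noise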
[2] = probe aNOTCH3 binding on compound microarray – biochemical, small-molecule microarray, 635/667 nm fluorescence, primary screen (AID 1120); details: higher = more signal;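 also: probe is a biotin-tagged antibody raised against NOTCH3 rather than NOTCH3 protein; score merges spot fluorescence near 667 nm with spot signal to noise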
[3] = probe aNOTCH2 binding on compound microarray – biochemical, small-molecule microarray, 635/667 nm fluorescence, primary screen (AID 1121); details: higher = more signal;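 also: score merges feature fluorescence read at 667 nm with its signal to noise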
[4] = molecular target: Carbonic anhydrase 2 (Homo sapiens) (UniProt P00918); test: compounds binding carbonic anhydrase 2 – biochemical, small-molecule microarray, Alexa647-labelled CAII, profiling panel (AID 1122); details: CAII-A647 binding fluorescence, higher = more signal
[5] = COS7 lysate on small-molecule microarray, probe aHis, 635 nm (AID 1123); details: COS7 cell lysate, fluorescence, higher = more signal;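 also: z-score combines 667nm fluorescence intensity with signal-to-noise per printed compound spot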
[6] = probe aLAP1 signal on lysate-treated microarray – cell lysate, small-molecule microarray, COS7 lysate, primary screen (AID 1124); details: probe aLAP1, fluorescence, higher = more signal;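 also: lysate comes from COS7 cells expressing LAP1 and is applied at 0.3 µg/mL; score merges spot fluorescence near 667 nm with signal-to-noise over triplicate slides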
Sam68 (KHDRBS1) = test: compounds binding KHDRBS1 protein – biochemical, small-molecule microarray, 635 nm fluorescence, primary screen (AID 1125); details: higher = more signal;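 also: score merges 667 nm channel intensity with signal to noise over triplicate slides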
[7] = test system: Chordin-like protein 2 (CHRDL2); test: compounds binding chordin-like 2 – biochemical, small-molecule microarray, 635 nm fluorescence, primary screen (AID 1126); details: fluorescence 635 nm, higher = more signal;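 also: printed compound slides probed with Chrdl2 protein at 4 µg/mL for 1 h at 4 C; score merges 667 nm emission intensity with signal to noise over three replicate slides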
[8] = molecular target: Concanavalin-A (Canavalia ensiformis) (UniProt P02866); test: compounds binding concanavalin A lectin – biochemical, small-molecule microarray, Alexa647 label, 635 nm, artefact control for SMM control protein annotation, primary screen (AID 1127); details: ConA-A647 binding fluorescence, higher = more signal;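 also: z combines 667 nm emission intensity with signal-to-noise across three replicate slides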
Concanavalin-A (Canavalia ensiformis), sequence (P02866 whole entry, looked up): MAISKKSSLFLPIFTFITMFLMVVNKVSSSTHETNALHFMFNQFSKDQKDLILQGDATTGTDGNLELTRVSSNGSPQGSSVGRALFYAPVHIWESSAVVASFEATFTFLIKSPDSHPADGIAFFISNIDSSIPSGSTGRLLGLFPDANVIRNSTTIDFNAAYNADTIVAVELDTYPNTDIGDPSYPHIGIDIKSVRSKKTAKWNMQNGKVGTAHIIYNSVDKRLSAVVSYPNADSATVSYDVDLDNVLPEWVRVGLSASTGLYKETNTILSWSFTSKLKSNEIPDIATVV

SMILES	composite z-score (Albumin (Bos taurus))	composite Z-score [1]	composite z-score [2]	composite z-score [3]	composite z-score [4]	composite z-score [5]	composite z-score [6]	composite z-score (Sam68 (KHDRBS1))	composite z-score [7]	composite z-score [8]
C=CCC(OC(C)=O)[C@@H]1[C@@H](N(Cc2ccc(-c3cccc(C(F)(F)F)c3)o2)C(=O)c2ccc(C)cc2)c2cc(OCCCO)ccc2N1C(=O)Cc1ccc2ccccc2c1 (stereo not given in full)	-0.257	0.421 (inactive)	-0.0702	-0.153	-0.253	-0.275	-0.472	-2.05	0.264	-0.594
C[C@H]1C2[C@H](Cc3ccccc3)NC(=O)[C@]23C(=O)N[C@H](Cc2ccccc2)C(=O)N2CCC[C@H]2C(=O)NC/C=C\C/C=C/C3[C@@H]2O[C@]12C (stereo not given in full)	0.157	0.0894 (inactive)	-0.0613	0.0022	0.0997	-0.0175	0.249	0.194	0.132	0.78
COc1cc(COC(C)=O)ccc1OC(C)=O	-0.0355	-0.254 (inactive)	0.397	-0.0304	-0.171	0.279	-0.184	0.624	0.558	0.733
C=CCOC(=O)[C@H]1[C@@H]2C(=O)O[C@@H](c3ccccc3)[C@@H](c3ccccc3)N2[C@@H](c2ccc(OCCOC(=O)[C@H]3C[C@H]4C(=O)N[C@@H](CCCCNC(C)=O)C(=O)N4[C@H]3c3cccc(OCCO)c3)cc2)[C@]12C(=O)Nc1ccccc12	-0.168	0.93 (inactive)	-0.0026	-0.114	0.392	2.16	0.168	1.25	1.31	1.15
CCCc1cc2c(n1Cc1cc(F)cc(F)c1)C(C)C1CN(C(=O)c3ccccc3)C(C)(C(=O)OC)C21 (stereo not given)	1	0.723 (inactive)	0.272	0.341	0.633	3.26	1.07	1.22	-0.255	1.11
C[N+](C)(C)CCCCNC(=O)[C@@H]1C[C@@H]2C(=O)N[C@@H](Cc3ccccc3)C(=O)N2[C@@H]1c1cccc(OCCO)c1	-0.634	0.668 (inactive)	-0.217	-0.199	0.66	0.959	-0.15	-0.174	1.04	-0.504
CN(C)C(=O)[C@]1(Cc2ccccc2N=[N+]=[N-])N=C(c2ccc(OCCCO)cc2)O[C@@H]1c1ccccc1N=[N+]=[N-]	0.872	-1.05 (inactive)	0.201	0.134	0.556	2.85	0.274	1.29	-0.206	1.14
CC(C)C(=C=CC[C@@H](O)c1ccc(OCCO)cc1)C[C@@H](O)COCc1ccccc1	0.531	-0.114 (inactive)	0.0744	-0.105	0.624	0.924	0.664	1.19	0.325	-0.625
Cc1ccc(S[C@]2(C(=O)NCCCN(C)C)CC(=O)N(Cc3cc(C(F)(F)F)cc(C(F)(F)F)c3)[C@@H]2c2ccc(CO)cc2)cc1	0.384	0.624 (inactive)	-0.149	-0.106	0.874	0.616	0.357	-0.427	-0.869	-0.949
CCC(CC)C(O)C1C=CC2C(=O)NC(=O)C2N1Nc1ccccn1 (stereo not given)	0.958	-0.248 (inactive)	-0.0219	-0.0438	0.763	0.864	-0.019	0.0905	0.416	0.228
CN1C=C(C(=O)OCCS(C)(=O)=O)C(C(=O)OCCS(C)(=O)=O)=CC(c2ccc(CO)cc2)=CC1C1CC1 (stereo not given)	-0.0317	0.0063 (inactive)	-0.0918	-0.133	0.497	0.951	0.901	0.449	-0.246	0.168
COc1ccc(CCNC(=O)[C@@H]2c3ccccc3C(=O)N(Cc3ccccc3Cl)[C@H]2c2ccc(CO)cc2)cc1	0.0645	-0.145 (inactive)	-0.0647	-0.0712	0.363	1.47	0.0463	0.579	-0.014	0.207
[N-]=[N+]=Nc1ccccc1[C@@H]1OC(c2ccc(OCCCO)cc2)=N[C@]1(CCS(=O)(=O)c1ccccc1)C(N)=O	0.935	0.185 (inactive)	0.308	0.125	0.438	2.02	1.66	1.29	-0.227	1.16
CC(C)NC(=O)[C@@H]1c2ccccc2C(=O)N(C2Cc3ccccc3C2)[C@H]1c1ccc(CO)cc1	0.416	0.392 (inactive)	-0.145	-0.117	0.492	1.62	0.781	0.983	-0.321	0.771
O=C1OCCC/C=C\[C@H]2OC34C=CCN(Cc5ccccc5)C(=O)[C@H]3N(CCCO)C(=O)[C@@H]4C12 (stereo not given in full)	-0.937	0.581 (inactive)	-0.327	-0.104	0.948	-0.861	1.59	-0.374	-1.79	-1.53
CC(C)N1C(=O)c2ccccc2[C@](C)(C(=O)NCCN2CCOCC2)[C@@H]1c1ccc(CO)cc1	0.406	-0.523 (inactive)	-0.0697	-0.195	0.766	2.48	0.385	0.359	-1.12	-0.0721
C=C(/C(=C/C[C@H](OC(C)=O)c1ccccc1OCCO)c1cnc2ccccc2c1)C(C)C	0.0816	-0.323 (inactive)	0.16	-0.102	0.722	0.202	-0.0507	0.461	0.384	0.922
COc1ccccc1CN1C(=O)c2ccccc2[C@@]2(Cc3ccccc3N(CC(C)C)C2=O)[C@@H]1c1ccc(CO)cc1	-0.119	0.188 (inactive)	-0.211	-0.143	-0.137	0.19	0.249	0.253	-0.238	0.277
CC(C)NC(=O)[C@@]1(C)c2ccccc2C(=O)N(Cc2cc(C(F)(F)F)cc(C(F)(F)F)c2)[C@H]1c1ccc(CO)cc1	-0.47	-0.0197 (inactive)	-0.165	-0.123	0.689	2.07	-0.208	0.784	-1.39	0.0957
CC(C)C(O)C1C=CC2C(=O)N(c3ccccc3)C(=O)C2N1Nc1ccc([N+](=O)[O-])cc1 (stereo not given)	0.963	2.65 (inactive)	1.2	0.185	0.719	1.84	0.894	1.13	-0.565	0.726
Cc1ccc(S[C@]2(C(=O)NC3CC3)CC(=O)N(Cc3ccccc3)[C@@H]2c2ccc(CO)cc2I)cc1	0.596	-0.35 (inactive)	-0.209	0.0012	0.742	2.25	0.337	0.0282	-0.682	-0.391
CN1C(=O)C2C=CC(C(O)c3ccc([N+](=O)[O-])cc3)N(N3CCCCC3)C2C1=O (stereo not given)	0.818	-0.0829 (inactive)	0.246	0.0791	0.673	1.55	0.761	1.26	0.172	1.09
NC(=O)NCC#Cc1ccc2c(c1)[C@]1(C(=O)N2)[C@H](C(N)=O)[C@H]2C(=O)O[C@H](c3ccccc3)[C@H](c3ccccc3)N2[C@@H]1c1ccc(O)cc1	-0.0636	1.42 (inactive)	0.286	0.668	0.688	3.15	0.505	0.652	-0.034	-0.279
COc1cc(Br)cc(C(O)C2C=CC3C(=O)N(C)C(=O)C3N2N2CCCCC2)c1OC (stereo not given)	0.435	1.94 (inactive)	-0.165	-0.0708	0.707	1.28	0.112	-0.309	-1.39	0.18
COc1ccccc1CN1C(=O)c2ccccc2[C@@H](C(=O)NC2CC2)[C@@H]1c1ccc(CO)cc1	-1.07	0.0824 (inactive)	0.0522	-0.0449	0.602	1.05	0.849	1.31	0.837	1.14
CCOC(=O)C[C@H]1[C@H](OC(=O)c2ccc(C(=O)c3ccccc3)cc2)[C@@H](NC(=O)c2ccc3ccccc3n2)c2cc(OCCCO)ccc2N1C(=O)c1ccccc1	0.583	-0.12 (inactive)	0.0488	-0.0646	0.249	0.994	0.545	1.29	-0.322	1.12
COCCOC(=O)N1C(=O)[C@@]2(c3cc(C#Cc4ccc(OC)cc4)ccc31)[C@H](c1ccc(O)cc1)N1[C@H](c3ccccc3)[C@H](c3ccccc3)OC(=O)[C@H]1[C@@H]2C(=O)N1CCc2cc(OC)c(OC)cc2C1	0.595	0.536 (inactive)	0.327	-0.0877	0.117	0.75	0.16	1.28	0.252	1.12
